# Assay results from PubChem BioAssay (NCI).
# The panel holds about 83,000 compounds, 20% with a hit somewhere; the sample as a whole holds those more often.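 96-well plates, one dose, 48 hours. Percent growth reported; active if below 10.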 Unmarked numbers belong to inactive results. Active and inactive are the calls of the source.
# Test system: SK-MEL-2 melanoma
# Assay: NCI-60 one-dose screen, 48 h (100 = growth as untreated, 0 = no growth, -100 = all killed)
# Settings: 10 µM unless noted
row,SMILES,growth
1,O=C(NCCCN1CCOCC1)c1cccc(N2C(=O)/C(=C/c3ccc(F)cc3)SC2=S)c1,109%
2,CC(C)NC1CCC(Nc2ccnc3cc(Cl)ccc23)CC1 (centres undefined),116%
3,Fc1ccc(-c2nn(-c3ccccc3)cc2-c2nc3ccccc3o2)cc1,125%
4,COc1ccc(C/C(C)=C(/c2ccc(OCCN3CCCCC3)cc2)c2ccc(OC(=O)NCc3ccccc3)cc2)cc1,-86.2% (active)
5,Cn1cc(-c2nonc2-c2c[nH]c3ccc(Br)cc23)c2cc(Br)ccc21,73.9%
6,Cn1c(=O)c2c(nc(NC3=NS(=O)(=O)c4ccccc43)n2CC(=O)N2CCc3ccccc32)n(C)c1=O,106%
7,Clc1ccc(Nc2nnc(COc3ccccc3)c3ccccc23)cc1,-26.5% (active)
8,O=[N+]([O-])c1ccc(S(=O)(=O)N2CCN(C3=NS(=O)(=O)c4ccccc4N3c3ccccc3)CC2)cc1,61.6%
9,CCNC(=O)c1[nH]cc(-c2ccccc2)c1-c1cc(OC)c2c(c1OC)OCO2,99.9%
10,COCCn1c(-c2csc(-c3cn(C)c4ccc(OC)cc34)n2)cc2cccnc21,54%
11,S=C(Nc1ccc(-c2nc(N3CCOCC3)c3cccn3n2)cc1)Nc1cccnc1,43.5%
12,COc1cc(CNC(=O)CCCC/C=C/C(C)C)ccc1OCc1nnc(Nc2ccc([N+](=O)[O-])cc2)o1,78.9%
13,N#CC1=C(c2ccc(Cl)cc2)Nc2c(c(-c3ccc(Cl)cc3)nn2-c2ccccc2)C12C(=O)Nc1ccc(Cl)cc12 (centres undefined),74.9%
14,CCOC(=O)/C=C1\S/C(=N\Nc2cc(=O)[nH]c3ccc(Cl)cc23)N(c2ccccc2)C1=O,105%
15,COc1cccc(NC(=O)Cn2cc(CN3CCN(c4ccnc5cc(Cl)ccc45)CC3)nn2)c1,106%
16,COc1cc(N2C(=O)[C@H](O)C2c2ccc(SC)cc2)cc(OC)c1OC (some centres undefined),16.6%
17,CSc1nnc(-c2cnn3c2NC(c2ccccc2)C3)n1-c1ccc(C(F)(F)F)cc1 (centres undefined),50.2%
18,N=C(N)c1ccc(-c2ccc(-c3ccc(F)cc3)o2)o1,35.6%
19,CC1=NN(c2nc(SCC(=O)Nc3nc4ccc(C)cc4s3)nc(-c3ccccc3)c2C#N)C(=O)C1,111%
20,C/C(Nc1ccc(Cl)c(Cl)c1)=C1\CCOC1=O,97%

row,SMILES,growth
1,N#Cc1cccc(-c2c(-c3ccc4ccccc4c3)oc3ccccc3c2=O)c1,59.1%
2,CC(C)N1CCN(Cc2ccc3c(NNC(=O)c4ccccc4)nc4cc(F)ccc4n23)CC1,59.6%
3,O=S(=O)(NCCCNc1nccc(-c2c(-c3ccc(F)c(O)c3)nc3occn23)n1)c1ccccc1,31.9%
4,O=C1NCCC12CCN(c1c(Cl)cncc1-c1ccc(O)cc1)CC2,105%
5,Cc1cccnc1NC(=S)Nc1ncccc1C,103%
6,COc1ccc2c3c([nH]c2c1)C(=O)c1nc(C)ccc1C3=O,66.7%
7,CC1Cc2c(Cl)ncnc2N(C)c2ccc(F)cc21 (centres undefined),110%
8,O=C1c2cc(Cl)ccc2S(=O)(=O)c2c(NCCCNCCO)nc3ccccc3c21,23%
9,O=C(c1ccc(Cl)cc1)N1CCN(c2ccnc3cc(Cl)ccc23)CC1,88.9%
10,Cc1nnc(NC(=O)c2nc(S(=O)(=O)Cc3ccc(F)cc3)ncc2Cl)s1,89.5%
11,COc1ccc2[nH]cc(-c3nc(-c4cn(C)c5c(Cl)nccc45)cs3)c2c1,50.9%
12,COc1ccc(/C(C)=C(/c2ccc(OCCCN(C)C)cc2)c2ccc(OC(=O)Cc3ccccc3)cc2)cc1,91%
13,CCOc1nc(-c2ccccc2)cc2c(O)c(C(=O)NN)[nH]c(=O)c12,83.7%
14,Cn1c(=O)c2[nH]c(N/N=C/c3ccccc3Br)nc2n(C)c1=O,120%
15,Clc1ccc(Sc2cnc(-c3ccccc3)o2)cc1,100%
16,O=C(Nc1nn(-c2ccc(Cl)cc2Cl)nc1-c1ccccc1)c1ccccc1,106%
17,Cc1ccc(/C=N/Nc2nc(Nc3ccccc3)nc(-n3nc(C)cc3C)n2)cc1,32.6%
18,O=C(Nc1cc(Cl)ccc1O)c1ccc(Nc2ccnc(C(F)(F)F)c2)cc1,41.4%
19,CC(C)(C)c1cc(-c2nc3ccc(N4CCN(S(C)(=O)=O)CC4)cc3[nH]2)cc(C(C)(C)C)c1O,94%
